# Assay results reported in the supplement of paper PMC10849652.
# Of roughly 8,800 targets only a part is listed; those with a hit were picked by preference. About 0.5% of all pairs of compound and target were hits. A number with no mark means an inactive call.
# Tests used:
# Experiment in all cases: log2 fold change, soluble protein after heating vs DMSO (PISA); higher = thermal stabilisation; K562 lysate, 10 uM; active = over 0.2 and 3.5 SD of the protein, either way, in both replicates (recomputed)
# nilotinib = compound: Cc1cn(-c2cc(NC(=O)c3ccc(C)c(Nc4nccc(-c5cccnc5)n4)c3)cc(C(F)(F)F)c2)cn1 [nilotinib]
# How it was run: (§1)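 Pellets of K562 cells were dounce-homogenised in PBS pH 7.4 with 1 mM MgCl2, and the crude extract was held at 1 mg/mL protein for a 30 min treatment with 10 μM compound. Aliquots were heated for 3 min over 48°C-58°C and pooled before NP-40 was added to 0.5% at 4°C. The supernatant from 21,000xg for 90 min was quantified by TMTpro 16plex LC-MS/MS with channel sums equalised. Values are reported from duplicates as log-two fold change in thermal stability relative to solvent controls.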
# [1] = compound: Cc1nc(Nc2n[nH]c3c2CN(C(=O)N[C@H](CN(C)C)c2ccccc2)C3(C)C)c2sccc2n1
# How it was run: as §1
# dasatinib = compound: Cc1nc(Nc2ncc(C(=O)Nc3c(C)cccc3Cl)s2)cc(N2CCN(CCO)CC2)n1 [dasatinib]
# How it was run: as §1
# [2] = compound: Cc1ncc(-c2ccnc(Nc3ccc(S(C)(=O)=O)cc3)n2)n1C(C)C
# How it was run: as §1
# [3] = compound: Cn1cc(-c2ccc3c(c2)CCN3C(=O)Cc2cccc(C(F)(F)F)c2)c2c(N)ncnc21
# How it was run: as §1
# quisinostat = compound: Cn1cc(CNCC2CCN(c3ncc(C(=O)NO)cn3)CC2)c2ccccc21 [quisinostat]
# How it was run: as §1
# tipifarnib = compound: Cn1cncc1[C@@](N)(c1ccc(Cl)cc1)c1ccc2c(c1)c(-c1cccc(Cl)c1)cc(=O)n2C [tipifarnib]
# How it was run: as §1
# [4] = compound: NC(=O)Nc1cc(-c2cccc(F)c2)sc1C(=O)N[C@H]1CCCNC1
# How it was run: as §1
# [5] = compound: NC(=O)c1cnc(N[C@@H]2CCCC[C@@H]2N)nc1Nc1cccc(-n2nccn2)c1
# How it was run: as §1
# [6] = compound: NC1(c2ccc(-c3nc4ccn5c(=O)[nH]nc5c4cc3-c3ccccc3)cc2)CCC1
# How it was run: as §1
# [7] = compound: NCC(=O)Nc1ccc(-n2nc(C(F)(F)F)cc2-c2ccc3c(ccc4ccccc43)c2)cc1
# How it was run: as §1
# vorinostat = compound: O=C(CCCCCCC(=O)Nc1ccccc1)NO [vorinostat]
# How it was run: as §1
# silmitasertib = compound: O=C(O)c1ccc2c(c1)nc(Nc1cccc(Cl)c1)c1ccncc12 [silmitasertib]
# How it was run: as §1
# [8] = compound: O=C1NC(=O)C(c2cnc3ccccn23)=C1c1cn2c3c(cc(F)cc13)CN(C(=O)N1CCCCC1)CC2
# How it was run: as §1
# entospletinib = compound: c1cn2cc(-c3ccc4cn[nH]c4c3)nc(Nc3ccc(N4CCOCC4)cc3)c2n1 [entospletinib]
# How it was run: as §1
# Chain of UniProt P26583 (P26583 whole entry, looked up): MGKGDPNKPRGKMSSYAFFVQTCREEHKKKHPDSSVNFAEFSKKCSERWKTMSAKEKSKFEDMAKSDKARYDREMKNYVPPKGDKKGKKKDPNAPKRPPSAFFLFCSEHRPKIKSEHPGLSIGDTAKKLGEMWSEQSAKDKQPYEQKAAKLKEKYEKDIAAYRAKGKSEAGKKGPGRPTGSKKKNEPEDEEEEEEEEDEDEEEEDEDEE
# Chain of UniProt Q49A26 (Q49A26 whole entry, looked up): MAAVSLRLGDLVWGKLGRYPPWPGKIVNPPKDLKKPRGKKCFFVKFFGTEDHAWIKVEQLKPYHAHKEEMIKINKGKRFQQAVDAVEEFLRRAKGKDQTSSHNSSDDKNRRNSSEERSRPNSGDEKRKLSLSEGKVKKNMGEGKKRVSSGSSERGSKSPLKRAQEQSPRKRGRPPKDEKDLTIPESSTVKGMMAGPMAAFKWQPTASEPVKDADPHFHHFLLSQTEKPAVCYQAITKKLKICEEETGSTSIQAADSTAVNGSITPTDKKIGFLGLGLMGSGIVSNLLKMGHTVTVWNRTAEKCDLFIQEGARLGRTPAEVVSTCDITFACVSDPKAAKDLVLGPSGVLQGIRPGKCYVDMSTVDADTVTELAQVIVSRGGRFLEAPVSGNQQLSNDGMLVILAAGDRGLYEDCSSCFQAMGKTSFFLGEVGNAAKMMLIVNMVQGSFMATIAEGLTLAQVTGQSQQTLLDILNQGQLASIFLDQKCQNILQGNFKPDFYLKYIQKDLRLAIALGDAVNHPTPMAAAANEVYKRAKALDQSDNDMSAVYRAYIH
# Chain of UniProt Q8IU81 (Q8IU81 whole entry, looked up): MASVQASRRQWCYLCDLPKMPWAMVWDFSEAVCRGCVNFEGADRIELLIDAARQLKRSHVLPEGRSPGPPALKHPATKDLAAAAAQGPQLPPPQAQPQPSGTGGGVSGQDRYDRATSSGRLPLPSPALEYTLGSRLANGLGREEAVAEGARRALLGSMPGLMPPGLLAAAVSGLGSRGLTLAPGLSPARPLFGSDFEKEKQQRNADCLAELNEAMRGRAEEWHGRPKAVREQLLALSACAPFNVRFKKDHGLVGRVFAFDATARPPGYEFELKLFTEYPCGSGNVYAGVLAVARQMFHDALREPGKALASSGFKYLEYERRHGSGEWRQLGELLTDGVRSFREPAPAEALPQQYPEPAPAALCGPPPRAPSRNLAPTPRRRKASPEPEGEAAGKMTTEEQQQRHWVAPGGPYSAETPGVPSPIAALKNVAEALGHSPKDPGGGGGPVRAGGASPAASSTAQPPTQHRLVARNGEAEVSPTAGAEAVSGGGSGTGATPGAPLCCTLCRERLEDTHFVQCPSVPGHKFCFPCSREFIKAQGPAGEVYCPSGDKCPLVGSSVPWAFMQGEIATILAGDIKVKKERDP
# Chain of UniProt Q96SY0 (Q96SY0 whole entry, looked up): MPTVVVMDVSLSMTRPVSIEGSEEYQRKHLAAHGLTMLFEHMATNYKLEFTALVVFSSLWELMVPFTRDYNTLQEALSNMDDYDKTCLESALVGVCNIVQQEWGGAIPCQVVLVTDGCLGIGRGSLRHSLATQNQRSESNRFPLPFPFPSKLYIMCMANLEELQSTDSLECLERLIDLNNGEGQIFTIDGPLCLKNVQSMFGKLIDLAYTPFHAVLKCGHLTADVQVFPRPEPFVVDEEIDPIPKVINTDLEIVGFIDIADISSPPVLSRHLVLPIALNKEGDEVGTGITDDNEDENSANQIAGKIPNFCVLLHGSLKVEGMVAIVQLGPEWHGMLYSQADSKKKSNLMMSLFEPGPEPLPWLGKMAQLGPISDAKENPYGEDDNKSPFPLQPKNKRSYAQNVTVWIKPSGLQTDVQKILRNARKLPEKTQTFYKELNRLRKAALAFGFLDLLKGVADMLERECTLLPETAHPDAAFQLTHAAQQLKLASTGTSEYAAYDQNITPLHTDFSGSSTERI
# Chain of UniProt Q07666 (Q07666 whole entry, looked up): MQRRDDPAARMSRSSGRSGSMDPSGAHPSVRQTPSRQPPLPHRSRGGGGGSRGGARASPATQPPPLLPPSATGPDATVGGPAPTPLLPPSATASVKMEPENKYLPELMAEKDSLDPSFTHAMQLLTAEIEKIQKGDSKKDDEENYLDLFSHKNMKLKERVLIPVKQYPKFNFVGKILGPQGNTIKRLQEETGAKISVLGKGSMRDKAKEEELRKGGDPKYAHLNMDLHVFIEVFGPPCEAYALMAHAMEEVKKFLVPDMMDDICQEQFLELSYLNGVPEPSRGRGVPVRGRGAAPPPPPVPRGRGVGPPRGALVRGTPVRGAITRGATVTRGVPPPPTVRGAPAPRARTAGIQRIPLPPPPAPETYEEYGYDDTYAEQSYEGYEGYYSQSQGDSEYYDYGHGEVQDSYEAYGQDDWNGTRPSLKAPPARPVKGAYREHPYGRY
# Chain of UniProt P25098 (P25098 whole entry, looked up): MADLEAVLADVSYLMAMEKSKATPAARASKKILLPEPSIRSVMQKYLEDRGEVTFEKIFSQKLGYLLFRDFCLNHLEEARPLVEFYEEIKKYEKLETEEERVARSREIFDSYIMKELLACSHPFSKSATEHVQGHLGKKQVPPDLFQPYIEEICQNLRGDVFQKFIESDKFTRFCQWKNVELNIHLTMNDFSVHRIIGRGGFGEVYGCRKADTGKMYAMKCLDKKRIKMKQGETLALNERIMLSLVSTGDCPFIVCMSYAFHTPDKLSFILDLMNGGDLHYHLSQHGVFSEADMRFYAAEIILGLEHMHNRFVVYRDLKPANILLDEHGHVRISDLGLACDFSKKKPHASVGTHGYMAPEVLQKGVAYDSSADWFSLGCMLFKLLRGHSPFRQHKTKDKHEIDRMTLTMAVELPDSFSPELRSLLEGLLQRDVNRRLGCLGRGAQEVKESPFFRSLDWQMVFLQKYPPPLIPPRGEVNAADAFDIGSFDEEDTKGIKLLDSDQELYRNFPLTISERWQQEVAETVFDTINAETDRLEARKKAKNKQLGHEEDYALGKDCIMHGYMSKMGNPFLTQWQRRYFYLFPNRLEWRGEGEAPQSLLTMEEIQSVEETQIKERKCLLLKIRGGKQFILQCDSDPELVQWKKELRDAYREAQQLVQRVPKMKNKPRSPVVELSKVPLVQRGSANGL
# Chain of UniProt P78347 (P78347 whole entry, looked up): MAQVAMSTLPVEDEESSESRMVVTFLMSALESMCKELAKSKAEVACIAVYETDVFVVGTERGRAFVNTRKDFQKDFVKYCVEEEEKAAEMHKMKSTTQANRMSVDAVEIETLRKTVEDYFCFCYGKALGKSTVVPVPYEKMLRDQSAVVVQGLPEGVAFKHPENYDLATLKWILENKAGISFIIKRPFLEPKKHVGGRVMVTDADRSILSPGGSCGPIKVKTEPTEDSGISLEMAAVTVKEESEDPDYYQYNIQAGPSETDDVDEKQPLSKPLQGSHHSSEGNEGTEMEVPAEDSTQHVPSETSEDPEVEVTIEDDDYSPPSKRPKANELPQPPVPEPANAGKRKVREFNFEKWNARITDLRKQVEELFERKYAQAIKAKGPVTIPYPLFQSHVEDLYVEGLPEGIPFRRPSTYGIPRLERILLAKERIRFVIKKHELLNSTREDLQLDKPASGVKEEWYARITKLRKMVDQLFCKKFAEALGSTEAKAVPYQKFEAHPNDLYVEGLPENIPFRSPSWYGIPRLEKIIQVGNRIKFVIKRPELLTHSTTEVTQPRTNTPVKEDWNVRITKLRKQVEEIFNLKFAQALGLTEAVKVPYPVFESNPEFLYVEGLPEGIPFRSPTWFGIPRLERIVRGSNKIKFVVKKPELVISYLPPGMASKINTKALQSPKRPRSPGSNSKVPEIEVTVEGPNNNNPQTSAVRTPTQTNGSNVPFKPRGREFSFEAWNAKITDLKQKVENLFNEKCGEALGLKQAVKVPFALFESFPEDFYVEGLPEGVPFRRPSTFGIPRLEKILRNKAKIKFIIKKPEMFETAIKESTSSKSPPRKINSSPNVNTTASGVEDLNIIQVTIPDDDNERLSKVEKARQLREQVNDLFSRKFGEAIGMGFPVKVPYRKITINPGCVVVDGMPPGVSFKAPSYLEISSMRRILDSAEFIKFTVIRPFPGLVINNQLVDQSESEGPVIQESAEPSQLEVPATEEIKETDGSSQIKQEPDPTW
# Chain of UniProt Q16836 (Q16836 whole entry, looked up): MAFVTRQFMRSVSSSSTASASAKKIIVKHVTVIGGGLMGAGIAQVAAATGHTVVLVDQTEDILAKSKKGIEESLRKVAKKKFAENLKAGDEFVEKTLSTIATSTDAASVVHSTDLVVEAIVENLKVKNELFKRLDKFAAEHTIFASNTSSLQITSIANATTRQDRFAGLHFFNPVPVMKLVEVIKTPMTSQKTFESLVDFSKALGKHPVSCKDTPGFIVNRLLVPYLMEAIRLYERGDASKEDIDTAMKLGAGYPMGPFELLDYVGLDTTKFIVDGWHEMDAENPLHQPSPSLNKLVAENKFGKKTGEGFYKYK
# Chain of UniProt Q9H6K1 (Q9H6K1 whole entry, looked up): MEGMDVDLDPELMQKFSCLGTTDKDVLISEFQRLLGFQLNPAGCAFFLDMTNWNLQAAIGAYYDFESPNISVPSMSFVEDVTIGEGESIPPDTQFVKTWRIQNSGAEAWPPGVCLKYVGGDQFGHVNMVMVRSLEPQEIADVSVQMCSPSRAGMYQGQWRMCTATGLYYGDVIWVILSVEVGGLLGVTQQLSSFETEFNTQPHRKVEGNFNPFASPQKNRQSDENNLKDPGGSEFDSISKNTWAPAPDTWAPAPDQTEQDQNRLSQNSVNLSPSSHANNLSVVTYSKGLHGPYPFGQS
# Chain of UniProt Q14103 (Q14103 whole entry, looked up): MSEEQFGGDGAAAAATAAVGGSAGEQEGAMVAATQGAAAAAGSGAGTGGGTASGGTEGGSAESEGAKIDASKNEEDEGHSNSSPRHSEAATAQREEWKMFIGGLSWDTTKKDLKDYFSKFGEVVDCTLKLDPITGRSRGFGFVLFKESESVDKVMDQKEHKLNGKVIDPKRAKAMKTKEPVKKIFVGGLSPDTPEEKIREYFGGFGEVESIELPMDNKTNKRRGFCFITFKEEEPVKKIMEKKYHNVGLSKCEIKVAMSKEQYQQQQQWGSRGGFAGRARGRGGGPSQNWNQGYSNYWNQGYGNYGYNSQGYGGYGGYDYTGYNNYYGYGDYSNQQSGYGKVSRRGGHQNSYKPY
Target,log2 fold change (nilotinib),log2 fold change [1],log2 fold change (dasatinib),log2 fold change [2],log2 fold change [3],log2 fold change (quisinostat),log2 fold change (tipifarnib),log2 fold change [4],log2 fold change [5],log2 fold change [6],log2 fold change [7],log2 fold change (vorinostat),log2 fold change (silmitasertib),log2 fold change [8],log2 fold change (entospletinib)
HS1BP3 (UniProt Q53T59),0.021,-0.016,0.023,-0.007,0,-0.006,0.042,-0.019,0.024,-0.014,0.03,0.139,-0.038,-0.027,-0.033
HMGB2 (UniProt P26583),0.045,-0.042,0.057,0.077,0.018,0.065,0.033,-0.014,-0.018,0,0.004,0.122,-0.052,0.047,0.003
HMBOX1 isoform 5 (UniProt Q6NT76),0.186,-0.038,-0.034,0.078,0.024,-0.008,0.077,0.001,0.041,-0.055,0.004,0.093,0.025,0.02,-0.063
HEATR6 (UniProt Q6AI08),-0.085,0.022,-0.019,0.022,0,-0.008,-0.06,0.055,0.041,0.026,-0.005,-0.466 (active),0.047,-0.026,0
INTS8 (UniProt Q75QN2),0.035,0.044,-0.072,0.049,0.021,0.003,-0.009,0.067,-0.035,-0.029,-0.012,-0.401 (active),0.071,-0.016,0.054
INTS1 (UniProt Q8N201),-0.041,0.012,-0.087,0.035,0.028,-0.01,0.017,0.016,-0.038,0.011,0.014,-0.409 (active),0.027,-0.034,0.003
KHDRBS1 (UniProt Q07666),-0.032,-0.012,-0.048,-0.011,-0.003,0.037,0.032,0.005,0.011,0.028,0.005,-0.583 (active),0.018,0.016,0.008
HLTF (UniProt Q14527),-0.039,0.004,-0.041,-0.051,0.05,0.021,-0.148,0.102,0.055,-0.085,0.046,-0.246 (active),0.101,-0.101,0.017
IRF2BP1 (UniProt Q8IU81),0.018,0.016,-0.082,-0.019,0.032,-0.099,-0.124,0.057,-0.03,0.045,0.021,-0.4 (active),-0.003,-0.03,0.01
HADH isoform 2 (UniProt Q16836),-0.028,0.049,0.288 (active),0.031,0.008,0.124,0.032,-0.006,0.029,-0.031,0,-0.029,0.005,0.006,0.022
INTS14 (UniProt Q96SY0),0.024,0.023,-0.038,-0.023,-0.004,-0.018,-0.004,-0.01,-0.026,-0.011,-0.008,-0.311 (active),0.002,0.023,0.026
ILRUN (UniProt Q9H6K1),-0.12,-0.038,-0.003,-0.073,0.005,-0.047,-0.012,0.033,0.041,-0.038,0.002,-0.047,0.001,-0.01,-0.013
INPP4A (UniProt Q96PE3),0.012,-0.021,0.028,0.005,0.123,-0.03,0.03,0.032,0.015,0.032,0.016,-0.106,0.002,-0.013,0.006
GTF2I (UniProt P78347),0.001,0.002,-0.042,-0.011,0.035,-0.006,-0.008,0.034,0,-0.014,-0.001,-0.287 (active),0.091,-0.005,-0.017
GRK2 (UniProt P25098),0.001,0.393 (active),-0.058,0.01,0,0.034,-0.001,0.397 (active),0.043,-0.027,-0.055,-0.225 (active),0.066,-0.026,-0.006
HECTD4 (UniProt J3KPF0),0.014,-0.009,-0.077,-0.007,0.037,-0.145,0.016,0.02,0.011,0.017,0.051,-0.472 (active),-0.003,0.032,0.001
GLYR1 (UniProt Q49A26),0.082,0.02,-0.053,0.053,-0.048,-0.119,-0.12,-0.049,-0.012,0.023,-0.006,-0.033,-0.022,-0.007,-0.041
HADHA (UniProt P40939),0.051,-0.024,-0.036,0.002,0.03,-0.082,0.025,-0.077,-0.071,0.078,0.052,-0.159,-0.026,0.302,0.027
HERC2 (UniProt O95714),-0.077,0.017,0.032,-0.034,0.118,-0.061,0.007,0.028,-0.047,0.085,0.04,-0.006,-0.076,-0.009,0.014
HK2 (UniProt P52789),0.065,-0.003,-0.052,0,0.033,-0.079,-0.01,0.048,0.035,-0.031,-0.018,-0.443 (active),0.038,0.007,0.022
HNRNPD isoform 3 (UniProt Q14103),0.012,-0.073,0.017,0.017,0.065,0.005,-0.002,0.021,0.028,-0.033,0.074,0.078,0.005,0.09,0
